Assay [1] can be described thus: resazurin metabolic signal in HepG2 cells – cell-based, resazurin fluorescence, 24 h, PK04 Diversity Set, profiling panel (AID 1172). The note with it: HepG2 viability, higher = more signal. In general terms: Resazurin is reduced to fluorescent resorufin, in cell work by metabolically active cells.
Assay [2] can be described thus: budding yeast growth changes without added modifier – OD600, strain BY4716, 24 h, basal condition, primary screen (AID 1173). Conditions: S. cerevisiae BY4716 growth, OD600, 24 h; higher = more signal, called active from +8 up or from −8 down.
A short description of assay [3]: viability profiling in MM1S myeloma cells – cell-based, resazurin fluorescence, basal, 24 h, PK04 Diversity Set, profiling panel (AID 1174).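 Further: MM1S multiple myeloma cell line.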 The note with it: higher = more signal, called active from +8 up or from −8 down.
For assay [4], the target named is Dihydroorotate dehydrogenase (quinone), mitochondrial (Plasmodium falciparum (isolate 3D7)) (UniProt Q08210). The assay is described as follows: inhibition of P. falciparum DHODH – biochemical, C-terminal His tag, absorbance 600 nm, primary screen (AID 1175).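 Further: recombinant parasite enzyme with a five histidine tag at its C terminus.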 The note with it: PfDHODH enzyme, DCIP absorbance 600 nm; higher = more signal, called active from +8 up or from −8 down.

Assay [5] can be described thus: inhibition of PAO1 biofilm formation – strain PAO1, LB-PBS medium, absorbance 600 nm, primary screen (AID 1176). Conditions: P. aeruginosa PAO1 growth/biofilm, A600, 12 h; higher = more signal.
Assay [6] is described as follows: growth modulation of vineyard yeast isolate – strain RM11-1a, OD600, basal, 24 h, primary screen (AID 1177).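 Further: cultures grown under basal conditions with no added stressor.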 The note with it: S. cerevisiae RM11-1a growth, OD600, 24 h; higher = more signal, called active from +8 up or from −8 down.
A short description of assay [7]: growth of efflux-deficient E. coli DRC39 – strain DRC39, OD650, 24 h, E. coli filamentation inducers, primary screen (AID 1178).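 Further: growth measured as culture turbidity by optical density at 650 nm.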 The note with it: E. coli DRC39 acrAB, higher = more signal, called active from +8 up or from −8 down.
Assay [8] in a line: growth of efflux-deficient E. coli DRC39 – strain DRC39, OD650, 48 h, E. coli filamentation inducers, primary screen (AID 1179).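 Further: screen aims at cell division blockers that make cells filament.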 The note with it: E. coli DRC39 delta-acrAB growth, higher = more signal, called active from +8 up or from −8 down.
Assay [9] in a line: viability profiling in RPMI8226 myeloma cells – cell-based, resazurin fluorescence, basal, 24 h, PK04 Diversity Set, profiling panel (AID 1180).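 Further: RPMI8826 multiple myeloma cell line at 5000 cells per well.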 The note with it: higher = more signal.
Assay [10] concerns the target E3 ubiquitin-protein ligase XIAP (Homo sapiens) (UniProt P98170). Put plainly: small molecules binding XIAP protein – biophysical, small-molecule microarray, fluorescence 635 nm, primary screen (AID 1181).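 Further: score merges 667 nm emission and signal to noise over triplicate slides.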 The note with it: higher = more signal.
Assay [11] has as its system XIP peptide (Xip251-270) binding. The assay is described as follows: XIP fragment 251-270 binding compounds – biochemical, small-molecule microarray, fluorescence 635/667 nm, 0.1 µg/mL protein, primary screen (AID 1182). The note with it: fluorescent protein binding, 635 nm, higher = more signal, called active from +8 up or from −8 down.
In assay [12] the test system is XIP peptide (Xip251-270). Put plainly: compounds binding XIP fragment 251-270 – biochemical, small-molecule microarray, fluorescence 635/667 nm, 0.5 µg/mL protein, primary screen (AID 1183). Conditions: fluorescence 635 nm, higher = more signal.
Assay [13] is described as follows: blood-stage malaria parasite viability loss – strain 3D7, DAPI fluorescence, 100 nL, primary screen (AID 1184).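 Further: parasites grown inside human red blood cells in medium with human serum.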 Conditions: P. falciparum 3D7 growth, 3 d, higher = more signal.
For assay [14], the target named is Homeobox protein Hox-A13 (Mus musculus) (UniProt Q62424). Put plainly: disruptors of Hoxa13 oligonucleotide interaction – biochemical, fluorescence polarization, labeled oligonucleotide, primary screen (AID 1185). Conditions: Hoxa13:DNA binding, 15 min, higher = more signal, called active from +8 up or from −8 down.
The nature of assay [15]: blockers of DNA damage checkpoint Chk1 activation – imaging, HeLa, hydroxyurea, phospho-Chk1 antibody, percent positive cells, primary screen (AID 1186). The note with it: hydroxyurea-induced phospho-Chk1 immunofluorescence imaging, higher = more signal.
Assay [16] is described as follows: blockers of DNA damage checkpoint Chk1 activation – imaging, HeLa, hydroxyurea, phospho-Chk1 nuclear intensity, primary screen (AID 1187). Conditions: hydroxyurea-induced phospho-Chk1 immunofluorescence imaging, higher = more signal.

SMILES strings stand for the structures. Active and inactive are the calls of the source. Unless noted, how the calls were made is not given here.

Sequence of Dihydroorotate dehydrogenase (quinone), mitochondrial (Plasmodium falciparum (isolate 3D7)) (Q08210 whole entry, looked up): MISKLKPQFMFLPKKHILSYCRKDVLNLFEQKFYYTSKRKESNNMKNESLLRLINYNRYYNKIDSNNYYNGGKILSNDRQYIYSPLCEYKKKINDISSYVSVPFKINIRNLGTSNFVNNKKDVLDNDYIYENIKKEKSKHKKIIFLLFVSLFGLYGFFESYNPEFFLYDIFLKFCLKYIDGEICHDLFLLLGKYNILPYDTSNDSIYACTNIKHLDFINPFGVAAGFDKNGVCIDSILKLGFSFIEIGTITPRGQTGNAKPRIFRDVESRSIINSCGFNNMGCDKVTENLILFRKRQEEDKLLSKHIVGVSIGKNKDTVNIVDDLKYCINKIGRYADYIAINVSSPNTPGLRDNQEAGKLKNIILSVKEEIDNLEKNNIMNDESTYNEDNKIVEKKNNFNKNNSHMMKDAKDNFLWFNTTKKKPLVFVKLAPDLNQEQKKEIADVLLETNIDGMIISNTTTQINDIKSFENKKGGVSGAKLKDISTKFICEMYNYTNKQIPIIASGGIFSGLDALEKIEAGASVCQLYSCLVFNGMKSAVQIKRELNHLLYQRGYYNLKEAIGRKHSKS
Sequence of Homeobox protein Hox-A13 (Mus musculus) (Q62424 whole entry, looked up): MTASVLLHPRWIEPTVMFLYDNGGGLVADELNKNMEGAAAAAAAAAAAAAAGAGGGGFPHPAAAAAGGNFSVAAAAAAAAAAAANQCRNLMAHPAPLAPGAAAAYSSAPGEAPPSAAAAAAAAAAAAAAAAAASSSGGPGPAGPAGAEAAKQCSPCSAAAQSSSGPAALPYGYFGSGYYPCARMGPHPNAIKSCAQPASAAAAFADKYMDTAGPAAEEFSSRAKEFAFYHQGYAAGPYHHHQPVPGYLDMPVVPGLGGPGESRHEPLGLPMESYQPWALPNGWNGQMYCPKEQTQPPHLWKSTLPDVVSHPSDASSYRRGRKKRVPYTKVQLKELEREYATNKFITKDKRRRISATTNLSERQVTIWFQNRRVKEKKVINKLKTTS
Sequence of E3 ubiquitin-protein ligase XIAP (Homo sapiens) (P98170 whole entry, looked up, the tested form may be a part): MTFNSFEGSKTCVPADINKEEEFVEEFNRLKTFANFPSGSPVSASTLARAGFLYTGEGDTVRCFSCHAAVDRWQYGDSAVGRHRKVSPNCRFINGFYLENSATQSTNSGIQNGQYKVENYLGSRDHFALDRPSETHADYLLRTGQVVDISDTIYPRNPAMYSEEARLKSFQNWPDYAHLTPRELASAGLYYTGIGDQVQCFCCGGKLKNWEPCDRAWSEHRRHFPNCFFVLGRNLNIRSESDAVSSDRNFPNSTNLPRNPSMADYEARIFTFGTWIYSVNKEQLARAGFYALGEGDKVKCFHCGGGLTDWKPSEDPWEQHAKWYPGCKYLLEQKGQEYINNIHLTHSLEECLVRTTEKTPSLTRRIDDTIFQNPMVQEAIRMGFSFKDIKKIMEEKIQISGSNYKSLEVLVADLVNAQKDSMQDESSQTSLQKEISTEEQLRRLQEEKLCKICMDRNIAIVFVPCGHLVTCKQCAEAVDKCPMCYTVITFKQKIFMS

With `COC(=O)C1N=C(c2ccc(OCCCO)cc2)N(c2ccccc2)O1` (configuration not stated), the z-score in assay [1] is 0.863; in [2], -1.41 (inactive); in [3], -0.279 (inactive); in [5], -1.1 (inactive); in assay [6], 0.061 (inactive); in assay [7] it was 0.642 (inactive). The z-score in assay [8] was -0.0518 (inactive); in assay [9], 1.22; in assay [13], 0.704; in assay [14] it was -3.85 (inactive); in assay [15] it was -0.729 (inactive); in assay [16], -0.63 (inactive). Also, the composite z-score was -1.24 (inactive) in [4], -0.0118 in [10], 2.4 (inactive) in assay [11] and 0.864 in assay [12].
For the compound `CC(C)C(=C=CC[C@H](O)c1cccc(OCCO)c1)CCO`, the z-score is 0.934 in assay [1]; -1.47 (inactive) in assay [2]; 1.09 (inactive) in assay [3]; -0.0464 (inactive) in assay [5]; -0.661 (inactive) in [6]; 0.353 (inactive) in assay [7]. In addition, the z-score in [8] is 0.642 (inactive); in assay [9], 0.929; in assay [13] it was 0.585; in [14] it was -1.92 (inactive); in [15] it was 0.0348 (inactive); in assay [16], 0.549 (inactive). For the same compound, the composite z-score was -0.131 (inactive) in [4], -0.031 in [10], 0.675 (inactive) in assay [11] and 0.0075 in assay [12].
Turning to `C[C@@]12COC[C@]13C=C(Br)[C@H](C2)[C@@]1(CO1)C3=O`, the z-score is 0.138 in assay [1]; -1.38 (inactive) in assay [2]; -0.0295 (inactive) in assay [3]; -0.259 (inactive) in assay [5]; -0.187 (inactive) in assay [6]; -0.651 (inactive) in [7]. In addition, the z-score was -0.534 (inactive) in assay [8]; 0.219 in [9]; 1.88 in assay [13]; -0.703 (inactive) in assay [14]; -0.0927 (inactive) in assay [15]; 0.12 (inactive) in [16]. Further, the composite z-score in assay [4] was -0.658 (inactive); in [10] it was -0.154; in assay [11], 0.0387 (inactive); in [12], -0.192.
Regarding `CCOC(=O)C1=CCN(S(=O)(=O)c2ccc(C)cc2)C1c1ccccc1` (configuration not stated), the z-score is -0.17 in [1]; 0.218 (inactive) in assay [2]; -0.612 (inactive) in assay [3]; 0.449 (inactive) in [5]; 0.58 (inactive) in [6]; -0.564 (inactive) in [7]. Also, the z-score in assay [8] is -0.359 (inactive); in assay [9], -1.01; in assay [13], -0.584; in assay [14], -3.71 (inactive); in assay [15], 0.607 (inactive); in assay [16], 0.346 (inactive). The composite z-score was -0.551 (inactive) in assay [4], -0.0957 in assay [10], 0.866 (inactive) in [11] and 0.805 in assay [12].
Turning to `CCCC=C(CCC)[C@@H](NC(=O)CCc1ccccc1)c1ccc(C(F)(F)F)cc1`, the z-score in assay [1] was 0.561; in assay [2] it was -0.357 (inactive); in [3], -0.407 (inactive); in [5], 0.0944 (inactive); in [6], 0.439 (inactive); in assay [7], 0.0152 (inactive). For the same compound, the z-score in assay [8] was -0.0054 (inactive); in assay [9] it was -0.581; in assay [13], -1.65; in assay [14], -3.8 (inactive); in assay [15] it was 0.007 (inactive); in assay [16] it was -0.287 (inactive). Further, the composite z-score in assay [4] was -1.39 (inactive); in assay [10] it was 0.0734; in assay [11], -0.143 (inactive); in assay [12], 0.75.
`COc1ccc([Si](C)(C)[C@@H]2[C@@H](CC(=O)N3Cc4ccccc4C[C@H]3CO)O[C@]3(C(=O)N(Cc4ccc(N5CCC5=O)cc4)c4ccccc43)[C@H]2C)cc1`: the z-score was 0.353 in assay [1]; 0.457 (inactive) in assay [2]; -0.736 (inactive) in assay [3]; 1.45 (inactive) in assay [5]; 2.01 (inactive) in [6]; 0.7 (inactive) in [7]. The z-score in [8] was 0.613 (inactive); in assay [9], -0.536; in assay [13] it was -2.64; in assay [14], -0.855 (inactive); in assay [15] it was -0.169 (inactive); in assay [16], 0.14 (inactive). Moreover, the composite z-score is -3 (inactive) in [4], 0.177 in assay [10], 1.08 (inactive) in assay [11] and 0.682 in assay [12].
For `CC(C)OC(=O)CC(=O)CC(O)c1ccc([N+](=O)[O-])cc1` (configuration not stated), the z-score in [1] was -0.55; in [2], -1.41 (inactive); in assay [3], -0.119 (inactive); in [5], -0.088 (inactive); in assay [6] it was 0.0857 (inactive); in assay [7], -0.346 (inactive). Further, the z-score in [8] was 0.0547 (inactive); in [9], -0.0948; in [13], 0.697; in [14] it was -1.67 (inactive); in assay [15] it was -0.0884 (inactive); in [16], -0.438 (inactive). Also, the composite z-score was -1.12 (inactive) in [4], -0.212 in assay [10], 0.319 (inactive) in assay [11] and 0.469 in assay [12].
